In PubChem BioAssay:
Values joined by “and” are separate entries in the source; they are usually repeats but may differ in a detail not shown here. Equal entries are not always repeated. A number with no mark means an inactive call. The rule behind the calls is not given here.

Key:
[1] = test system: Aerobactin synthetase IucA (Klebsiella pneumoniae hvKP1); test: Biochemical IucA enzyme inhibition primary screen of the Spectrum library (AID 1346200); details: malachite green pyrophosphate, A620, at 8 µM, active compounds read low;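 note: 100% = wells without compound and 0% = wells lacking enzyme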
[2] = test system: Aerobactin synthetase IucA (Klebsiella pneumoniae, hypervirulent); test: IucA enzyme inhibition, biochemical, LOPAC library, absorbance readout (AID 1346212); details: IucA enzyme assay, absorbance (OD) readout; active compounds read low;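 tested at 8 µM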;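 note: 100% = no compound wells and 0% = no enzyme wells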

Compound	activity remaining [1]	remaining activity [2]
CN(C)CCOC(=O)COc1ccc(Cl)cc1	124%	112%
Cc1cnc(NC(=O)C2=C(O)c3ccccc3S(=O)(=O)N2C)s1	118%	120%
C=C[C@H]1CN2CC[C@H]1C[C@@H]2[C@@H](O)c1ccnc2ccc(OC)cc12	98.9%	115%
O=C(O)/C=C/c1ccc(O)c(O)c1	101%	117%
CCN(CC)CCNC(=O)c1cc(Cl)c(N)cc1OC	88.1%	101%
CCn1cc(C(=O)O)c(=O)c2cc3c(cc21)OCO3	109%	95.5%
NC(CO)C(=O)NNCc1ccc(O)c(O)c1O (stereo not drawn)	109%	111%
Cc1cc(N)c2ccccc2[n+]1CCCCCCCCCC[n+]1c(C)cc(N)c2ccccc21	82.6%	105%
CC(COc1ccccc1)N(CCCl)Cc1ccccc1 (stereo not drawn)	107%	109%
Cn1cnc2c1c(=O)[nH]c(=O)n2C	126%	97.1%
CCCCc1oc2ccccc2c1C(=O)c1cc(I)c(OCCN(CC)CC)c(I)c1	123%	101%
CCCNC(C)C(=O)Nc1ccccc1C (stereo not drawn)	82%	96.4%
O=C1NCC2(CCN(CCc3ccccc3)CC2)O1	111%	97.8%
NC(N)=NC(=O)c1nc(Cl)c(N)nc1N	118%	105%
Cc1c(OCC(F)(F)F)ccnc1CS(=O)c1nc2ccccc2[nH]1 (stereo not drawn)	121%	111%
O=C(Nc1ccc([N+](=O)[O-])cc1Cl)c1cc(Cl)ccc1O	93.6%	113%
Clc1cccc(Cl)c1NC1=NCCN1	119%	122%
C1CCc2nnnn2CC1	112%	107%
Nc1ncnc2c1ncn2[C@@H]1O[C@H](CO)[C@@H](O)[C@H]1O	113%	110%
C[N+](C)(C)CCO	126%	112%
NCCCCN=C(N)N	123%	111%
COc1ccc2c(c1)c(CC(=O)O)c(C)n2C(=O)c1ccc(Cl)cc1	103%	92%
C[C@H](CS)C(=O)N1CCC[C@H]1C(=O)O	99.1%	99.3%
CC(C)NCC(O)COc1cccc2[nH]ccc12 (stereo not drawn)	103%	116%
O=NN(CCCl)C(=O)NCCCl	123%	115%

Compound	activity remaining [1]	remaining activity [2]
CCCCNc1ccc(C(=O)OCCN(C)C)cc1	118%	97.3%
CN(C)CCCN1c2ccccc2CCc2ccc(Cl)cc21	111%	117%
CC(=O)NCCc1c[nH]c2ccc(O)cc12	113%	106%
CCO/C([O-])=N/c1c[n+](N2CCOCC2)no1	99.6%	128%
CCCN1C[C@H](CSC)C[C@@H]2c3cccc4[nH]cc(c34)C[C@H]21	120%	95.5%
CN1C[C@H](C(=O)N[C@]2(C)O[C@@]3(O)[C@@H]4CCCN4C(=O)[C@H](Cc4ccccc4)N3C2=O)C[C@@H]2c3cccc4[nH]cc(c34)C[C@H]21	118%	105%
Cc1cn([C@H]2C[C@H](N=[N+]=[N-])[C@@H](CO)O2)c(=O)[nH]c1=O	114%	117%
NC(=O)c1ncn([C@@H]2O[C@H](CO)[C@@H](O)[C@H]2O)n1	120%	96.8%
CC(C)(C)NCC(O)c1cc(O)cc(O)c1 (stereo not drawn)	109%	109%
CC1(C)NC(=O)N(c2ccc([N+](=O)[O-])c(C(F)(F)F)c2)C1=O	124%	98.2%
O=c1cc(-c2ccc(O)cc2)oc2cc(O)cc(O)c12	113%	107%
O=C(c1ccc(OCCN2CCCCC2)cc1)c1c(-c2ccc(O)cc2)sc2cc(O)ccc12	105%	92%
CCCn1c(=O)c2[nH]c(C3CCCC3)nc2n(CCC)c1=O	82.2%	76.9%
COc1cc2c(c(OC)c1OC)-c1ccc(OC)c(=O)cc1[C@@H](NC(C)=O)CC2	115%	112%
NCCS(=O)(=O)O	123%	97.8%
OC(CCN1CCCCC1)(c1ccccc1)C1CC2C=CC1C2 (stereo not drawn)	87.7%	116%
Cc1ccccc1N1C(=O)c2cc(S(N)(=O)=O)c(Cl)cc2NC1C (stereo not drawn)	95.7%	122% and 125%
O=C1CCc2cc(OCCCCc3nnnn3C3CCCCC3)ccc2N1	117%	113%
COC(=O)[C@H]1[C@H]2C[C@H]3c4[nH]c5ccccc5c4CCN3C[C@H]2CC[C@@H]1O	107%	95.4%
Cn1c(=O)c2[nH]c(C3CCCC3)nc2n(C)c1=O	97.7%	70.6%
Fc1ccc([C@@H]2CCNC[C@H]2COc2ccc3c(c2)OCO3)cc1	108%	121%
Cc1nc2ccccn2c(=O)c1CCN1CCC(C(=O)c2ccc(F)cc2)CC1	120%	101%
CN/C(=C\[N+](=O)[O-])NCCSCc1ccc(CN(C)C)o1	91.1%	101%
O=C(O)c1cccnc1C(=O)O	89.1%	116%
CC[N+](CC)(CC)CCOc1cccc(OCC[N+](CC)(CC)CC)c1OCC[N+](CC)(CC)CC	96.2%	111%

Compound	activity remaining [1]	remaining activity [2]
CC(C)COCC(CN(Cc1ccccc1)c1ccccc1)N1CCCC1 (stereo not drawn)	126%	91.4%
N=C(N)SCCN	98.6%	109%
CN(C)C(=O)C(CCN1CCC(O)(c2ccc(Cl)cc2)CC1)(c1ccccc1)c1ccccc1	113%	114%
N[C@@H](C(=O)N[C@@H]1C(=O)N2C(C(=O)O)=C(Cl)CS[C@H]12)c1ccccc1	103%	120%
N=C(N)c1ccc(OCCCCCOc2ccc(C(=N)N)cc2)cc1	98.2%	122%
O=C(c1ccc(F)cc1)C1CCN(CCn2c(=O)[nH]c3ccccc3c2=O)CC1	120%	73.1%
Cn1c(=O)c2c(ncn2C)n(C)c1=O	119%	113%
CN(C)CCC(c1ccccc1)c1ccccn1 (stereo not drawn)	109%	89.8%
O=C(O)CCCCCCCC(=O)O	120%	93.4%
Cc1ccc(N(CC2=NCCN2)c2cccc(O)c2)cc1	117%	92.9%
O=C(O)c1cc(=O)c2ccccc2[nH]1	113%	109%
Clc1ccc2c(c1)C(N1CCNCC1)=Nc1ccccc1O2	109%	126%
CC(=O)Oc1ccccc1C(=O)O	109%	118%
CC(=O)OC(C)C[N+](C)(C)C (stereo not drawn)	80.8%	119%
CCn1cc(C(=O)O)c(=O)c2cc(F)c(N3CCNC(C)C3)c(F)c21 (stereo not drawn)	104%	118%
NCCc1ccc(O)c(O)c1	103% and 107%	104%
CC(CN(C)C)CN1c2ccccc2CCc2ccccc21 (stereo not drawn)	105%	106%
O=C(CCc1ccc(O)cc1)c1c(O)cc(O)cc1O	105%	79.2%
C[N+](C)(C)CCCCCC[N+](C)(C)C	122%	99.1% and 87%
NC(=O)CC[C@H](N)C(=O)O	109%	110%
O=C(/C=C/c1ccc(O)cc1)c1ccc(O)cc1O	98.7%	93.6%
CC(C)NNC(=O)c1ccncc1	93.2%	128%
O=C(O)C1=CC(=C(c2ccc(O)c(C(=O)O)c2)c2ccc(O)c(C(=O)O)c2)C=CC1=O	101%	103%
COc1ccc(C2CNC(=O)C2)cc1OC1CCCC1 (stereo not drawn)	120%	91.4%
